Test results taken from a collection of fitness landscapes (doi:10.1126/science.1257360).
In all, about 140,000 sequences were measured (“enrichment ratio after two sorts for PhoP signalling”: median about 0, highest 2% from about 11 on). The entries come from a sample that favours the highest values as a whole.

B1: PhoQ; a variant is named by its letters at X, in order, P23837 (parent)
chain: MKKLLRLFFPLSLRVRFLLATAAVVLVLSLAYGMVALIGYSVSFDKTTFRLLRGESNLFYTLAKWENNKLHVELPENIDKQSPTMTLIYDENGQLLWAQRDVPWLMKMIQPDWLKSNGFHEIEADVNDTSLLLSGDHSIQQQLQEVREDDDDAEMTHSVAVNVYPATSRMPKLTIVVVDTIPVELKSSYMVWSWFIYVLSANLLLVIPLLWVAAWWSLRPIEALAKEVRELEEHNRELLNPATTRELTSLVRNLNRLLKSERERYDKYRTTLTDLTHSLKTPLXXLQXXLRSLRSEKMSVSDAEPVMLEQISRISQQIGYYLHRASMRGGTLLSRELHPVAPLLDNLTSALNKVYQRKGVNISLDISPEISFVGEQNDFVEVMGNVLDNACKYCLEFVEISARQTDEHLYIVVEDDGPGIPLSKREVIFDRGQRVDTLRPGQGVGLAVAREITEQYEGKIVAGESMLGGARMEVIFGRQHSAPKDE

Variants of: B1
Experiment: enrichment ratio after two sorts for PhoP signalling (ratio (wild type AVST 3.29)); higher = more functional
Settings: with PhoP (E. coli)

Variant | enrichment ratio
QRGI | ≤ 0.25
VSMY | ≤ 0.25
YGPL | ≤ 0.25
AGVR | ≤ 0.25
TLEC | ≤ 0.25
VESY | ≤ 0.25
YITC | ≤ 0.25
QKNA | ≤ 0.25
AKTF | 2.43
KSTF | ≤ 0.25
AITF | 15
IPNS | ≤ 0.25
WFEY | ≤ 0.25
AYPG | ≤ 0.25
TDLT | 7.28
TDTK | ≤ 0.25
TDTI | 14.6
TDYI | ≤ 0.25
CDLS | ≤ 0.25
LTLS | ≤ 0.25
TDLA | 14
TDTH | 8.19
LTLN | ≤ 0.25
KDLN | ≤ 0.25
TDLN | 14.9

Variant | enrichment ratio
TDLS | 18
VMTR | ≤ 0.25
STQS | ≤ 0.25
KTAN | ≤ 0.25
DFLN | ≤ 0.25
NTCK | ≤ 0.25
QLKF | ≤ 0.25
GGQG | ≤ 0.25
TVQG | 14.6
KAQG | ≤ 0.25
PVQG | ≤ 0.25
TFQG | 12.3
PFQG | ≤ 0.25
NFQG | ≤ 0.25
NVQG | ≤ 0.25
TGQG | 15.7
TLQG | 11.8
RGQG | ≤ 0.25
PLQG | ≤ 0.25
VFKH | ≤ 0.25
NHHA | ≤ 0.25
ILFN | ≤ 0.25
FTCA | ≤ 0.25
STNQ | 1.23
FWKT | ≤ 0.25

Variant | enrichment ratio
LMTM | ≤ 0.25
HAQG | ≤ 0.25
TMQG | 11.9
EMQG | ≤ 0.25
TITY | ≤ 0.25
FQAM | ≤ 0.25
SQAT | 12.5
GTAM | ≤ 0.25
SLAT | ≤ 0.25
TQAM | 25.5
SNAM | 13.5
SNWM | ≤ 0.25
NQAM | ≤ 0.25
ITAM | 0.308
SNCK | 0.609
SFAT | ≤ 0.25
TTAM | 17.5
EQWF | ≤ 0.25
TQKS | ≤ 0.25
TDDA | ≤ 0.25
HGKC | ≤ 0.25
ILFG | ≤ 0.25
SPAM | ≤ 0.25
YTAM | ≤ 0.25
SFAM | ≤ 0.25

Variant | enrichment ratio
WQAM | ≤ 0.25
SEAM | 15.9
SERM | ≤ 0.25
SQAM | 21.4
STAM | 12.1
RSGP | ≤ 0.25
ILCM | ≤ 0.25
CSYF | ≤ 0.25
EGPL | ≤ 0.25
STKG | ≤ 0.25
TAEP | 0.518
VSNR | ≤ 0.25
AKLN | 14
ITLN | 1.49
TKLN | 8.35
SPLN | ≤ 0.25
YTLN | 8.58
GGCN | 0.54
RGCN | ≤ 0.25
KYLN | ≤ 0.25
STLN | 14.8
TGCN | 42.2
AILN | 4.12
TTLN | 23.9
AGQV | ≤ 0.25

Variant | enrichment ratio
QSKK | ≤ 0.25
HWTI | ≤ 0.25
QAFH | 9.93
QFDR | ≤ 0.25
QGQP | ≤ 0.25
LKDC | ≤ 0.25
PWTA | ≤ 0.25
LSFA | ≤ 0.25
YDML | ≤ 0.25
AICN | 18.7
ADCN | 11.5
NICN | ≤ 0.25
SPCN | ≤ 0.25
TVCN | 26.1
NVCN | ≤ 0.25
ATCN | 3.42
RICN | ≤ 0.25
ATLN | 17.9
AWCN | ≤ 0.25
AHCN | ≤ 0.25
ATQN | ≤ 0.25
CTFI | 9.39
DTFW | ≤ 0.25
LRFL | ≤ 0.25
IIPK | ≤ 0.25

Variant | enrichment ratio
EKLK | ≤ 0.25
QVPD | ≤ 0.25
ENFI | ≤ 0.25
QKFY | ≤ 0.25
TDCN | 15.7
LTCN | ≤ 0.25
ASCN | 15.3
ASLN | 9.05
SGCK | 8.85
HWCN | ≤ 0.25
SGCN | 11.5
SGLN | 10.9
ANCN | 33
VRCN | ≤ 0.25
ANLN | 8.47
KDCN | ≤ 0.25
MIMG | ≤ 0.25
MYAM | ≤ 0.25
RCLW | ≤ 0.25
SMWE | ≤ 0.25
ALQI | ≤ 0.25
PLLC | ≤ 0.25
MISF | 3.65
TTCN | 11.9
AALN | 8.23

Variant | enrichment ratio
AACN | 12.7
KACN | ≤ 0.25
YTCN | ≤ 0.25
LWCN | ≤ 0.25
KGPM | ≤ 0.25
SMIS | ≤ 0.25
TEVI | 12.8
NENM | ≤ 0.25
TEYD | ≤ 0.25
TEND | 23.1
TENM | 15.7
MCVI | ≤ 0.25
NEVI | 4.98
MEVI | 18.2
MENM | ≤ 0.25
MMVI | ≤ 0.25
TEGD | ≤ 0.25
TEVA | 6.58
ESVY | ≤ 0.25
NGGL | ≤ 0.25
LFQL | ≤ 0.25
KSDP | ≤ 0.25
FMMA | ≤ 0.25
TENL | 6.63
TENS | 8.17

Variant | enrichment ratio
TENY | 11.3
PRSQ | ≤ 0.25
TGHK | ≤ 0.25
FSEI | ≤ 0.25
AAMG | 9.84
TEST | 23.4
YTST | ≤ 0.25
FTST | ≤ 0.25
SQST | 6.97
QEST | 1.97
SEST | 18.4
SRST | ≤ 0.25
NEST | 3.45
YEST | 12.8
PLIK | ≤ 0.25
AQAT | 5.01
SLNT | ≤ 0.25
FKYM | ≤ 0.25
KASH | ≤ 0.25
TANH | ≤ 0.25
HFAH | ≤ 0.25
TAKH | ≤ 0.25
TAAH | 19.2
TASH | 11.7
